This excerpt belongs to a sample that is enriched for hits.
HT1080 IDH1KD tx = HT-1080 IDH1 knockdown cell toxicity (counter line); AID 686971; 360,000 compounds, 2% hits; Potency, µM (series often up to 46.1 µM), inactives show top-dose activity, negative = toxicity, hits mostly cytotoxic; HT-1080 IDH1 knockdown viability, ATP luminescence, 48 h;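 note: potency is the fitted concentration of half-maximal effect; 0% = DMSO wells and -100% = cell-free medium wells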
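After a 2 h attachment period, IDH1KD HT-1080 cells took pin-transferred compound for 48 h at 37 °C; ATP-based luminescence after 10 min room-temperature reagent incubation reported viability.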
HT1080NT lethal = kills 2HG-producing HT-1080-NT fibrosarcoma cells; HT-1080-NT fibrosarcoma viability, CellTiter-Glo ATP luminescence, 48 h; Potency, µM (highest dose often 46.1 µM), for inactives: at the highest dose activity, negative = less viability, most hits filed as cytotoxic; 360,000 compounds, 1.6% hits; AID 686970;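 note: NT is the 2HG producing partner of a matched IDH1 knockdown line; potency is the fitted concentration of half-maximal effect; 0% = DMSO-treated cells and -100% = media-only wells without cells; nearly all actives have a fitted effect of over 55% in size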
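Fibrosarcoma NT cells, 750 per well in 5% FBS RPMI, were exposed to compound for 48 hours. Viability: CellTiter-Glo luminescence.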
12-LOX inh = inhibitors of human 12S-lipoxygenase ALOX12; P18054; purified 12hLO, xylenol orange hydroperoxide absorbance; Potency, µM (doses to about 108 µM), for the others: top-dose activity change, negative = inhibition, most hits filed as inhibitors; 580,000 compounds, 1.1% hits; AID 1671190; note: potency is the fitted concentration of half-maximal effect
Target sequence (P18054 whole entry, looked up): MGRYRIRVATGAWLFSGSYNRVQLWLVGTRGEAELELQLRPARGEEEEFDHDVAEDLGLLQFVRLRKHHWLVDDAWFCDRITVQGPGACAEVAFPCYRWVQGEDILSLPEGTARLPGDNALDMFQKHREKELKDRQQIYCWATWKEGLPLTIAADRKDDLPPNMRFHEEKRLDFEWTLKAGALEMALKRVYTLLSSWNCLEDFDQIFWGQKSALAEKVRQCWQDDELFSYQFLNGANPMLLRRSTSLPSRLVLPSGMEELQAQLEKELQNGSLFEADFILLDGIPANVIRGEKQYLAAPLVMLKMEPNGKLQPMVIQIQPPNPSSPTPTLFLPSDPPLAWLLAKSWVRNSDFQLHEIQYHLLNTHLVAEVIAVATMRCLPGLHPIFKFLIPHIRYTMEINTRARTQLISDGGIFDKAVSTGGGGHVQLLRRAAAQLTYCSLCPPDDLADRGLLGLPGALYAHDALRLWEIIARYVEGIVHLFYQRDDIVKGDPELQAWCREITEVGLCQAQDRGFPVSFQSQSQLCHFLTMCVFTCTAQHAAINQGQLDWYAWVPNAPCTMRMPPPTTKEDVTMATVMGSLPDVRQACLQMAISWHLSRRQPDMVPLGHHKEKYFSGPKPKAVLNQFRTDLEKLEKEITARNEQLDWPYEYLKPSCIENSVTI
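Hydroperoxide product was detected by ferrous iron/xylenol orange as the 573 to 405 nm absorbance ratio. Arachidonic acid at 40 uM (final) was turned over for 30 min at room temperature by 150 nM human 12hLO, pH 7.0 Hepes buffer, after 15 min compound preincubation.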
DT40 TDP1 CPT = DT40-hTDP1 cell growth loss with CPT; chicken DT40 Tdp1-/-;hTDP1 cells + 20 nM CPT, ATP luminescence, 48 h; Potency, µM (highest dose often 46.2 µM), inactives show at the highest dose activity change, negative = growth inhibition, actives largely listed as inhibitors; 420,000 compounds, 12% hits; note: potency is the fitted concentration of half-maximal effect; nearly all actives have a fitted effect of over 55% in size
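Chicken DT40 Tdp1-/- cells stably complemented with human TDP1 were seeded at 400 cells/well in medium containing 20 nM camptothecin, exposed to pin-transferred compounds, and grown at 37 °C for at least 48 hr. Viability was read as ATP luminescence.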
IL-1B inflam inh = blocks inflammasome-driven IL-1 beta release | AID 743279 | THP-1 LPS/ATP IL-1B secretion, AlphaLISA, 16 h; stronger effect = lower value | 360,000 compounds, 4.7% hits | activity change, % at 57.5 µM; in the data active = activity change below about -50%; inconclusive = mostly about -30% to -49%
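Secreted IL-1B measured by AlphaLISA bead assay after 16 h compound exposure of THP-1 cells; compounds (final up to 57.5 uM) added 1 h before LPS (250 ng/mL) and ATP (1.25 mM) stimulation; lower signal means less secretion.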
DT40 TDP1 no CPT = qHTS for Inhibitors of human tyrosyl-DNA phosphodiesterase 1 (TDP1): qHTS in cells in absence of CPT; DT40 Tdp1-/- hTDP1 cells, no CPT, ATP luminescence, 48 h; Potency, µM (top dose mostly 46.2 µM), for inactives: at the highest dose activity change, negative = growth inhibition, usual class: inhibitors; 420,000 compounds, 15% hits; note: potency is the fitted concentration of half-maximal effect; nearly all actives have a fitted effect of over 55% in size
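Luminescent ATP content (CellTiter-Glo) served as the growth readout. Knockout chicken DT40 cells expressing human TDP1 were exposed to compounds without camptothecin for a minimum 48 hr at 37 °C.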
Active calls of the source: *; i = inactive; ? = inconclusive; · = not tested or not shown; [ ] = dose if it differs, or a comment. Unless noted, calls come from the whole dose curve; as a rule, active = well fitted curve in the direction sought with a large enough effect; inconclusive = small, poorly fitted or top-dose-only effect, or another doubt; inactive = no such curve, though single readings can be large; an effect the other way counts as inactive or inconclusive. Unless noted, % is set by controls: 0 for no effect and ±100 for the full control effect.

SMILES	HT1080 IDH1KD tx	HT1080NT lethal	12-LOX inh	DT40 TDP1 CPT	IL-1B inflam inh	DT40 TDP1 no CPT
Cc1nc2c(-c3ccc(F)cc3)c(C)nn2c(C)c1CCC(=O)N1CCN(c2ccc(F)cc2)CC1	-2.2%	-1.6%	-18.8%	18.4µM*	-21.7	18.4µM*
Cn1c(-c2cc3c(C(F)(F)F)nn(C)c3s2)n[nH]c1=S	-7.7%	-4.9%	?	-6.9%	-6.3	-14.0%
Cc1ccccc1NC(=O)c1sc2nc(N3CCOCC3)c3c(c2c1N)CCCC3	0.5%	5.1%	?	?	-15.2	7.31µM*
CCCN(C)CCCOc1cc2nc(N3CCCN(C)CC3)nc(NC3CCN(C)CC3)c2cc1OC	·	·	·	8.91µM*	·	12.6µM*
Cc1ccc(S(=O)(=O)Nc2ccccc2CNc2ccc(Br)cn2)cc1	-24.2%	-16.1%	-14.4%	?	-6.9	29.1µM*
COc1ccccc1-c1nc2nccc(-c3cc4ccccc4o3)n2n1	·	·	36.9%	·	·	·
COc1ccc(NC(=O)CSc2nc(-c3ccc(OC)cc3)[nH]c2-c2ccc(OC)cc2)cc1	·	·	-1.5%	?	·	?
CC(=O)c1ccc(N2C(=O)N(Cc3ccc(F)cc3)c3ccccc3S2(=O)=O)cc1	·	·	0.0%	20.6µM*	·	16.4µM*
O=S(=O)(Nc1ccc(O)c2ccccc12)c1ccc(F)cc1	-15.9%	-17.0%	?	11.6µM*	15.8	9.2µM*
CC(=O)c1cccc(-c2ccnc3c2CC(C(=O)Nc2ccc4c(c2)OCO4)O3)c1 (stereo unspecified)	2.31µM*	?	13.0%	4.11µM*	-11.3	2.31µM*
COc1ccc(N2CCN(C(=O)CC(C)S(=O)(=O)c3ccc4c(c3)NC(=O)CO4)CC2)cc1 (stereo unspecified)	-10.4%	-20.2%	2.2%	14.6µM*	0.0	13µM*
Cc1cc(-c2nn(-c3ccccc3F)cc2CN2CCCC(C#N)C2)c(C)s1 (stereo unspecified)	·	·	16.8%	·	·	·
CCCC1Cc2c(sc3nc(SCC)nc(N)c23)CO1 (stereo unspecified)	·	·	47.0%	·	·	·
Cc1ccccc1OCC(=O)Nc1ccccc1NC(=O)c1ccco1	3.8%	3.6%	22.2%	7.3%	30.7	-29.4%
O=C(c1ccccc1C(=O)N1CCN(c2ccccc2F)CC1)N1CCN(c2ccccc2F)CC1	-3.1%	-5.7%	-5.4%	18.4µM*	17.5	?
OC(CN1CCCCCC1)CN(c1ccccc1)c1ccccc1 (stereo unspecified)	-2.5%	0.1%	i	?	0.0	?
CCCCCN(C(=O)CCC(=O)OCc1ccccc1F)c1c(N)n(CCCC)c(=O)[nH]c1=O	1.2%	-1.0%	-15.8%	-15.0%	-11.9	-28.6%
COc1ccc(OC)c(NC(=O)c2c(NCc3sccc3C)sc3c2CCCCC3)c1	·	·	?	7.31µM*	·	2.59µM*
CCCCCCCn1ccc(O)c(CC(=O)OC)c1=O	-0.1%	1.7%	0.4%	-5.8%	-14.5	-4.7%
Cc1nn(C)c2sc(C(=O)N3CCN(S(=O)(=O)c4cc(F)ccc4F)CC3)cc12	·	·	10.2%	·	·	·
COc1ccc(CNC(=O)C(=O)NCC(c2cccnc2)N2CCN(c3ccccc3)CC2)cc1 (stereo unspecified)	·	·	5.7%	16.4µM*	·	13µM*
COc1ccccc1NC(=O)C1=C(C)Nc2nc(SC)nn2C1c1ccccc1Cl (stereo unspecified)	·	·	-2.1%	-28.4%	·	?

Screening results as filed in PubChem BioAssay.
